From PubChem BioAssay AID493208 (National Center for Advancing Translational Sciences (NCATS), 2011)
In all, about 44,000 compounds went through this assay and about 340 (0.77%) were called active. Inconclusive results (about 5%) are left out. Calls follow the shape of the dose curve; as a rule, active = well fitted inhibition curve with a large enough effect; inconclusive = small, poorly fitted or top-dose-only effect; inactive = flat fitted curve, though single readings scatter. The list comes from a sample in which actives are over-represented; it also holds similar structures and randomly drawn compounds. Where a call stands in place of a potency, no number is given.

test: Acumen qHTS Assay for Inhibitors of the mTORC1 Signaling Pathway in MEF (Tsc2-/-, p53-/-) Cells: Sytravon; conditions: phospho-rpS6 immunofluorescence/PI, 24 h; series mostly up to 38.3 µM; also: nearly all actives have a fitted effect of over 50% in size
How it was run: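 Plate MEFs (Tsc2-/-, p53-/-, empty vector) in DMEM/10% FBS; after 24 h add compound, incubate 24 h at 37 degree Celsius; fix in PFA/TX-100, block, stain phospho-rpS6 and 10 uM PI; scan at 488 nm; report % positive cells.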
Potency is read from the fitted curve at half-maximal effect.

| Structure (SMILES) | Potency |
| --- | --- |
| O=C(Cn1c(=O)n(-c2ccc(F)cc2)c(=O)c2sc3ccccc3c21)NC1CCCC1 | inactive |
| COc1ccccc1NC(=O)C(=O)c1cc(C)n(-c2ccccc2F)c1C | inactive |
| Cc1ccc(C(=O)N2CCc3cc(CNC(=O)c4ccc(Br)cc4)ccc32)cc1 | inactive |
| COc1ccc(NC(=O)C2CCCN(S(=O)(=O)c3c(C)[nH]c(=O)[nH]c3=O)C2)c(OC)c1 (stereo unspecified) | inactive |
| COc1ccc(Cc2nc3ccc(C(=O)NCc4ccc(OC)cc4OC)cc3o2)cc1 | inactive |
| CCc1ccc(CNCc2c(C(=O)O)n(Cc3ccc(F)cc3Cl)c3cc(OC)ccc23)cc1 | inactive |
| Cc1cc(C)c2oc(-c3cccc(NC(=O)c4cccc(F)c4)c3C)nc2c1 | inactive |
| CCC(=O)NCc1cc(-c2nn(C)c(=O)c3ccccc23)ccc1OC | inactive |
| CC1=C(c2ccc(F)cc2)S(=O)(=O)N=C1N1CCC(C(=O)NCCc2ccccc2C)CC1 | inactive |
| Cc1cccc(NC(=O)C2CCN(S(=O)(=O)c3c(C)noc3/C=C/c3ccco3)CC2)c1 | inactive |
| N#Cc1ccccc1Cn1cnc2nc3c(cc2c1=O)CCCC3 | inactive |
| CCCCN(C)S(=O)(=O)c1ccc(C(=O)Nc2sc3c(c2C(N)=O)CC(C)(C)NC3(C)C)cc1 | inactive |
| COC(=O)c1ccccc1NC(=O)Cn1c(=O)cc(C)c2c(C)nn(-c3cccc(Cl)c3C)c21 | inactive |
| COc1ccccc1Nc1c2c(nc3ccc(NC(=O)/C=C/c4cc(OC)c(OC)c(OC)c4)cc13)CCCC2 | 3.29 µM (active) |
| Cc1cccc(N2CCN(C3=C(c4ccccc4)C(=O)c4ccccc43)CC2)c1C | inactive |
| COc1cccc(CNC(=O)C2CCN(S(=O)(=O)c3ccc4c(ccn4C)c3)CC2)c1 | inactive |
| Cc1ccc(OCCSc2nc(C)c(Cc3ccccc3)c(=O)[nH]2)cc1 | inactive |
| COc1ccc(Cl)cc1NC(=O)CSc1nc(-c2cccs2)cc(C(F)(F)F)n1 | inactive |
| Cc1cc2ccccc2n1CCNC(=O)c1ccc(F)cc1 | inactive |
| Cc1ccc(S(=O)(=O)N(CC(=O)Nc2ccc(Cl)cc2Cl)c2ccccc2C)cc1 | inactive |
| COc1cc(NC(=O)c2cc(C3CC3)nc3c2c(C)nn3-c2ccccc2)cc(OC)c1 | inactive |

| Structure (SMILES) | Potency |
| --- | --- |
| CCN(C(=O)Cn1cc(S(=O)(=O)N2CCN(c3ccccc3F)CC2)c2ccccc2c1=O)c1ccc(C)c(C)c1 | inactive |
| COc1ccccc1NC(=O)c1cc(S(=O)(=O)NCCc2ccccc2)ccc1F | inactive |
| CC(C)CCN(C(=O)Nc1ccc(Cl)c(Cl)c1)C(C)c1cccs1 (stereo unspecified) | inactive |
| Cc1ccc(N2CC(c3nnc(Cc4ccccc4Cl)o3)CC2=O)cc1 (stereo unspecified) | inactive |
| CCN(CC)c1ccc(NS(=O)(=O)c2cc(-c3cc(C)no3)ccc2C)c(C)c1 | inactive |
| CCOc1ccccc1N(CC)C(=O)c1cc2ccc3cccnc3c2[nH]1 | inactive |
| CCOc1ccc(Nc2c(S(=O)(=O)c3ccccc3)cnc3ccccc23)cc1 | inactive |
| Cc1oc2ccc(O)c(CN3CCOCC3)c2c1C(=O)Nc1cccc(Cl)c1C | inactive |
| COc1cccc(CNCc2c(C(=O)O)n(Cc3ccc(C)cc3)c3cc(C)ccc23)c1OC | inactive |
| COc1cccc(C(=O)NC2=NC(c3ccc(N(C)C)cc3)CC(=O)N2)c1 (stereo unspecified) | inactive |
| O=C1OC(C(=O)Nc2cccc(Br)c2)Cc2ccccc21 (stereo unspecified) | inactive |
| CCOc1ccc(N(CC)C(=O)c2cc3c(=O)oc4ccccc4c3s2)cc1 | inactive |
| CCCCN(CC)CCCNC(=O)Cn1ncc2c([nH]c3ccc(C)cc32)c1=O | inactive |
| CCCCN1CC(c2nc3ccccc3n2CCCCOc2ccc(C)cc2C)CC1=O (stereo unspecified) | inactive |
| COc1ccc(CNc2nc(-c3ccc(Cl)cc3)nn2C(=O)c2ccccc2)cc1 | inactive |
| Cc1cc(NC(=O)c2cccc(Cl)c2)ccc1-c1cc2ccccc2oc1=O | inactive |
| Cc1ccc(-n2c(=O)c3cccnc3n2CC(=O)Nc2ccccc2C(F)(F)F)cc1C | inactive |
| CCc1ccc(CNC(=O)C2CCN(c3nn4cc(-c5ccc(F)cc5)nc4s3)CC2)cc1 | inactive |
| Cc1ccccc1NC(=O)Cn1cc(C(=O)c2cccs2)c2ccccc21 | inactive |
| Cc1ccc(OCC(=O)Nc2ccc(OCc3cc(=O)n4c(C)csc4n3)cc2)cc1C | inactive |
